Assay outcomes as filed in PubChem.
CHO-K1 Ca antag – counter-screen for M1 antagonists: effect in parental CHO-K1 cells; ATP-induced calcium, Fluo-8 fluorescence; actives 0.6% (n = 360,000); inhibition, % at 3 µM;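 active = inhibition above a per-plate cutoff, the plate's mean sample inhibition plus 3 SD, cut at about 24% in these data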
M1 ag – agonists of human M1 muscarinic receptor. activation, % at 3 µM. actives 0.33% (n = 360,000). P11229. CHO-K1 hM1, Fluo-8 calcium fluorescence, agonist mode; 0% DMSO, 100% acetylcholine EC100;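 active = activation above the run's mean compound activation plus 3 SD, cut at about 16% in these data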;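 also: peak over basal fluorescence ratio within a 140 s kinetic read after compound addition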
Target sequence (P11229 whole entry, looked up): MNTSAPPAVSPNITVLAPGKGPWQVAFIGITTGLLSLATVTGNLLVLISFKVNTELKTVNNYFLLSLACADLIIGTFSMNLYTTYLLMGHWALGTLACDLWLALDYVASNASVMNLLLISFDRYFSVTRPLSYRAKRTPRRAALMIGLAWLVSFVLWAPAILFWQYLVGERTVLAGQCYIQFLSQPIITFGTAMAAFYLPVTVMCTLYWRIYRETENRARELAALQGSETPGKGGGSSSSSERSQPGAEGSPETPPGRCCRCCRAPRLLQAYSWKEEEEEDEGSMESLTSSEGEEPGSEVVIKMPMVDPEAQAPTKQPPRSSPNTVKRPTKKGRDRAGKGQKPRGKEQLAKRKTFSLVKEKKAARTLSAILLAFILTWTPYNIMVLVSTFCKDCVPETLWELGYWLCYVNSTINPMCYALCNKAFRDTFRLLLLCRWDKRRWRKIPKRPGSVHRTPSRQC
M1 ag parental – M1 agonist counterscreen hit in parental CHO-K1 cells | Fluo-8 calcium fluorescence; scaled to maximal ATP response, vehicle zero | activation, % at 3 µM | actives 0.48% (n = 360,000) | AID 602248; in the data active = activation above about 15%;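 also: untransfected CHO-K1 host cells lacking M1 receptor as counterscreen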
M1 PAM parental – M1 PAM counterscreen hit in parental CHO-K1 cells. activation, % at 3 µM. actives 0.02% (n = 360,000). ATP EC20, Fluo-8 calcium fluorescence; 0% at ATP EC20, 100% at ATP max;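 active = activation above the run cutoff, the mean activation of all test compounds plus 3 SD, cut at about 40% in these data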;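 also: peak over basal fluorescence ratio in a 140 s read after ATP addition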
M1 antag – blocks human M1 muscarinic receptor | P11229 | CHO-K1 hM1, Fluo-8 calcium fluorescence, ACh EC80 antagonist | inhibition, % at 3 µM | actives 1.3% (n = 360,000);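 active = percent inhibition above its own plate's cutoff, namely the mean of that plate's compound wells plus 3 SD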;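 also: peak over basal fluorescence ratio during 140 s after agonist addition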
M1 PAM – human CHRM1 positive allosteric modulation | P11229 | AID 588819 | CHO-K1 hM1, Fluo-8 calcium fluorescence, ACh EC20; 0% = ACh EC20, 100% = maximal ACh | activation, % at 3 µM | actives 0.088% (n = 360,000); in the data active = activation above about 19%, passing the limit was not always enough
Each line names hits and unclear results; the compound was inactive in the other large screens. Hits are enriched below; roughly 2.3% of the tested compounds scored in any of these assays.

COc1ccc(OC)c(S(=O)(=O)N2CCN(C(=O)c3ccco3)CC2)c1	none
CC(C)(C)NC(=S)NCc1ccncc1	none
CN(C)c1ccc(S(=O)(=O)N(C)C)cc1NC(=O)Cc1cccc2ccccc12	none
O=C(CN1C(=O)C(c2ccc(F)cc2)=NC12CCCC2)Nc1ccc(F)cc1	CHO-K1 Ca antag 36
CCc1ccc([C@@H]2CC=C(C(=O)O)[C@H](c3ccc(C(C)(C)C)cc3)N2S(=O)(=O)c2ccc(C)cc2)cc1	none
C[C@@H](NC(=O)c1nc[nH]c1C(=O)NCC(=O)OCc1ccccc1)c1ccccc1	M1 antag 33
COc1ccc(OC)c(NC(=O)COc2cc(O)c3c(c2)OC(C)(C)CC3=O)c1	none
COc1ccc(OC)c(C(=O)N2CCC(C(=O)c3ccc(F)cc3)CC2)c1	CHO-K1 Ca antag 24.0
O=c1[nH]c(Nc2ccc3c(c2)OCCO3)nnc1Cc1ccccc1	none
O=C(COC(=O)c1c2c(nc3ccccc13)CCCC2)Nc1ccc2c(c1)OCO2	M1 antag 32
CC(NC(=O)COc1ccc(-c2nnco2)cc1)c1ccc(Cl)cc1Cl (stereo not given)	none
COc1cc(-c2coc3c(C(=O)NCc4ccccc4)cccc23)ccc1O	none
O=C(Nc1ccc(Oc2ccccc2)cc1)c1csc([C@@H]2O[C@H](CO)[C@H](O)[C@H](O)[C@H]2O)n1	none
COc1ccc(CC(=O)Nc2cccc(-c3nnc(-c4cccc(C)c4)o3)c2)cc1OC	M1 antag 38
COc1ccccc1NC(=O)C(Sc1ccccc1)c1ccccc1 (stereo not given)	none
CCOC(=O)/C(CCC[N+](C)(CC)CC)=N\O	M1 antag 91.2
COC(=O)c1ccc(CN2CCC(n3nccc3NC(=O)C3CC3)CC2)cc1	M1 ag 19
CCOC(=O)C1c2cccc(O)c2CCN1C(C)=O (stereo not given)	none
Cn1c(=O)c2cc(NC(=O)NCCc3ccccc3)ccc2n1Cc1ccc(F)cc1	none
CCCCCCOC(=O)C[N+](C)(C)CCOC1CC2CCC1(C)C2(C)C (stereo not given)	none
CCOC(=O)N1CCC(N2Cc3cccc(C(=O)NCc4ccc(C)cc4)c3C2=O)CC1	none
O=C(CCN1CCN(C(c2ccccc2)c2ccccc2)CC1)N/N=C/c1ccc(O)cc1	M1 antag 36.9
CCOC(=O)N1CCC(NC(=O)c2oc3c(F)cccc3c2C)CC1	none
O=C(OCc1ccccc1)N1C=CCC[C@@H]1c1c(Cl)cccc1Br	none
CC(C)Oc1ccc2ccccc2c1CNC[C@H]1O[C@@H](n2cnc(C(N)=O)n2)[C@H](O)[C@@H]1O	none
Cc1ccc([N+](=O)[O-])cc1NC(=O)c1ccc(-c2ccccc2)cc1	CHO-K1 Ca antag 23.8
Cc1cc(NC(=O)Nc2ccccc2F)ccc1Br	CHO-K1 Ca antag 25
CCOC(=O)c1c(-c2ccccc2)csc1NC(=O)c1ccc(N2C(=O)CCC2=O)cc1	CHO-K1 Ca antag 25
CC1C(=O)N2CCCc3cc(S(=O)(=O)N4CCN(c5cccc(Cl)c5)CC4)cc1c32 (stereo not given)	none
CCC1Oc2ccccc2N(CC(=O)Nc2ccccc2OC)C1=O (stereo not given)	CHO-K1 Ca antag 23.7
O=C(N/N=C/c1ccc(F)cc1)c1sccc1OCc1ccc(F)cc1	M1 PAM parental 44.5
COC(=O)c1[nH]c2ccccc2c1NC(=O)CN1CCCCCC1	none
Cc1ccc(S(=O)(=O)CCC(=O)NCCN2C(=O)S/C(=C\c3ccccc3)C2=O)cc1	M1 ag parental 19
O=C(Cc1ccccc1F)c1ccc(O)cc1O	M1 ag parental 19
CCCn1ncc(CN2CCN(Cc3ccsc3)C(CCO)C2)c1C (stereo not given)	none
COc1cc([C@H]2c3c(cc(OC)c(O)c3OC)C[C@@H](CO)[C@@H]2CO[C@@H]2O[C@H](CO)[C@@H](O)[C@H](O)[C@H]2O)cc(OC)c1O	none
CC1CCCCC1NC(=O)COc1ccccc1C#N (stereo not given)	none
CCOC(=O)C1(Cc2ccccc2C)CCCN(C(=O)c2ccc(C(C)=O)s2)C1 (stereo not given)	none
C=CCN(C(=O)CN1CCCCC1)c1nc(-c2ccccc2)cs1	M1 antag 25
O=C1OCCC1=COCCCCCOC=C1CCOC1=O	none
O=C(COC(=O)C1CCC1)Nc1cc(S(=O)(=O)N2CCOCC2)ccc1Cl	none
CCN(C1CCCCC1)S(=O)(=O)c1ccc(S(=O)(=O)NCc2ccncc2)cc1	M1 ag parental 18.1, M1 antag 35.3
Cc1ccc(S(=O)(=O)CCC(=O)OCC(=O)N(C)CC(=O)Nc2ccc(F)cc2)cc1	M1 antag 20
CCCCCCC(C)OC(=O)Nc1cccc2ccccc12 (stereo not given)	none
O=C(CN1C(=O)C(=O)c2ccccc21)NCCc1ccccc1	none
CC(C)c1ccc(OCC(=O)Nc2ccc(S(=O)(=O)Nc3ccccn3)cc2)cc1	M1 ag 24.2
COc1ccc2c(C)cc(SCC(=O)N(C)C3CCS(=O)(=O)C3)nc2c1 (stereo not given)	none
Cc1ccc(S(=O)(=O)N2CCC(C(=O)N3CCC[C@H]3C(=O)NC3CCS(=O)(=O)C3)CC2)cc1 (stereo not given in full)	M1 antag 54.0
Cc1cc(C)c2c(=O)n(CC(=O)Nc3cccc(Cl)c3C)sc2n1	M1 ag 16.5, M1 ag parental 18.5
CC(C)Cn1c(N)c(C(=O)COC(=O)c2c(O)c(Cl)cc(Cl)c2Cl)c(=O)n(C)c1=O	M1 PAM 28
CN1C(=S)N(c2cccnc2)C(=O)/C1=C\c1ccc(C(C)(C)C)cc1	none
COc1ccc(CNC(=O)CN2C(=O)c3ccc([N+](=O)[O-])cc3C2=O)cc1	none
CC(C)(C)C(=O)/C=c1\s/c(=C\c2ccc(-c3ccc([N+](=O)[O-])cc3)o2)c(=O)n1CC(=O)NC(N)=O	CHO-K1 Ca antag 26.5, M1 ag 23.3, M1 ag parental 15.9, M1 antag 39.0
c1ccc(-c2csc3ncnc(NCCCN4CCOCC4)c23)cc1	none
CCOC(=O)C1CCCN(c2ncnc3c2oc2ccccc23)C1 (stereo not given)	CHO-K1 Ca antag 24
Cn1c(CCN2CCN(c3ccccn3)CC2)nc2cc(NS(=O)(=O)c3ccc(Cl)cc3)ccc21	M1 antag 98.1
CCN(CCO)Cc1csc2c(Br)cccc12	M1 PAM 23
CC1CCCC(NC(=O)CSc2ncccn2)C1C (stereo not given)	CHO-K1 Ca antag 27
CN1CCC2(CC1)N=C(c1ccc(F)cc1)C(=S)N2C(=O)c1ccccc1	M1 antag 45
CC(C)(C)CC(C)(C)SSc1n[nH]c(=S)s1	none
CC(C)C[C@@H]1CN=C(N)N1C[C@@H]1CCCN1C[C@H](C)N1C[C@@H](Cc2ccccc2)N(CCCC2CCCC2)C1=N	M1 antag 34
Fc1ccc(Nc2nnc(C(F)(F)F)s2)cc1Cl	CHO-K1 Ca antag 40.8, M1 antag 36.7
